Compound activity as filed in PubChem.
A selection: hits, their analogues and other compounds. The true share with any hit is near 12%.
USP30 block: inhibitors of human USP30 deubiquitinase; inhibition, % at 25 µM; 47,000 compounds, 5.3% hits; purified USP30, Ub-rhodamine cleavage fluorescence; Ubiquitin carboxyl-terminal hydrolase 30 (Homo sapiens), Q70CQ3
Target sequence (Q70CQ3 whole entry, looked up): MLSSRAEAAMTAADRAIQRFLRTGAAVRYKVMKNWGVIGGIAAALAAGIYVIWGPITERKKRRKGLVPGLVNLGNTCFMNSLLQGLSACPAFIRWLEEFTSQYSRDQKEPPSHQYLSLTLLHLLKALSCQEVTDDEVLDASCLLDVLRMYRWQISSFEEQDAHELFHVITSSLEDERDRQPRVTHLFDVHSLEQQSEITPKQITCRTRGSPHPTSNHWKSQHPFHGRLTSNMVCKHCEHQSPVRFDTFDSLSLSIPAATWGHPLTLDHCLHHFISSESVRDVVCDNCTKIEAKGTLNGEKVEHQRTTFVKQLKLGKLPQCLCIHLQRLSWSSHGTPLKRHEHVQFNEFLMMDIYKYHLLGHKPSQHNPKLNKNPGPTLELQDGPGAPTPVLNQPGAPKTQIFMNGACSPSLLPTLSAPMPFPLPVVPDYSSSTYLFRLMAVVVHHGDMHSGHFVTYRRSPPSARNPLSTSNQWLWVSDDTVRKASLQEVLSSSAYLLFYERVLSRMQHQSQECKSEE
USP17 block: inhibitors of human USP17 deubiquitinase. AID 1645855, 2021. inhibition, % at 50 µM. 47,000 compounds, 6.5% hits. Ubiquitin carboxyl-terminal hydrolase 17-like protein 5 (Homo sapiens), A8MUK1. purified USP17, Ub-rhodamine cleavage fluorescence, 3 h
USP10 inh: inhibitors of human USP10 deubiquitinase | inhibition, % at 20 µM | AID 1645856, 2021 | Ubiquitin carboxyl-terminal hydrolase 10 (Homo sapiens), Q14694 | purified USP10, Ub-rhodamine fluorescence, 60 min | 47,000 compounds, 1.1% hits
USP7 block: inhibitors of human USP7 deubiquitinase | inhibition, % at 20 µM | Ubiquitin carboxyl-terminal hydrolase 7 (Homo sapiens), Q93009 | purified USP7, Ub-rhodamine cleavage fluorescence | 47,000 compounds, 0.3% hits
UCHL1 inh: inhibitors of human UCHL1 deubiquitinase | purified UCHL1, Ub-rhodamine cleavage fluorescence | inhibition, % at 20 µM | 47,000 compounds, 0.2% hits
USP8 block: inhibitors of human USP8 deubiquitinase; Ubiquitin carboxyl-terminal hydrolase 8 (Homo sapiens), P40818; inhibition, % at 20 µM; 47,000 compounds, 4.2% hits; AID 1645853, 2021; purified USP8, Ub-rhodamine cleavage fluorescence, 30 min
* = called active by the depositor; i = inactive; / = not tested or not shown. Cut-off read from the data, not from the text of the source: active = inhibition above about 30%; inactive = the rest.

SMILES | USP30 block | USP17 block | USP10 inh | USP7 block | UCHL1 inh | USP8 block
C=C1CCC[C@]2(C)C[C@H]3OC(=O)C(CN(C)Cc4ccccc4)[C@H]3CC12 (some centres undefined) | 30.3* | 16.1 | -0.5 | 4.2 | 2.1 | 18.2
CCCc1c(C(=O)NC2CCCCC2)cnn1-c1ccc(Cl)cc1 | 21.2 | 35.6* | 1.7 | -32.4 | 4.4 | -0.7
O=C(Cn1c(=O)c2ccccc2c2ccccc21)Nc1ccc2c(c1)OCO2 | 82.4* | 52.5* | 42.3* | 27.4 | 9.4 | 87.4*
Cc1ccc(C(=O)N2CCCC3(C2)Nc2ccccc2NC3=NC(C)(C)C)cn1 (centres undefined) | -149.7 | -26.4 | -7.6 | -22.1 | -5.0 | 25.1
COc1ccc(-c2nc3c4c(ncn3n2)Oc2c(c(C)nn2-c2ccccc2)C4c2ccc(OC)c(OC)c2)cc1 (centres undefined) | -2.7 | 15.4 | -1.2 | 2.1 | -0.9 | 9.9
O=C(Cn1cc(SCc2ccccc2Cl)c2ccccc21)N1CCCC1 | 13.6 | 32.0* | 8.6 | -4.4 | 8.6 | -12.4
COc1cccc(CC(=O)N[C@@H](C)c2nc3cc(-c4ccc(F)cc4)ncn3n2)c1 | 13.0 | 9.0 | 0.0 | -3.4 | -0.4 | 1.5
O=C(Nc1ccc2nccnc2c1)c1cccc(C(F)(F)F)c1 | 75.8* | 8.1 | -0.2 | 7.1 | 5.2 | 0.0
CCOc1ccc(S(=O)(=O)N(C)c2ccc(OCC(=O)Nc3ccccc3)cc2)cc1 | -47.4 | -4.5 | -1.0 | 8.9 | 1.0 | 1.9
Cc1ccc(NC(=O)C(C)n2c(=O)cc(-c3ccccc3)c3c(C)nn(C)c32)cc1C (centres undefined) | 25.8 | 11.3 | -0.8 | 0.3 | -4.0 | 10.2
CCOc1ccc(-c2ccc3nnc(SCC(=O)Nc4ccc(F)cc4)n3n2)cc1 | 33.2* | / | 37.9* | 29.7 | 1.6 | 78.3*
O=C(CSc1n[nH]c2nc3ccccc3n12)Nc1ccc2c(c1)OCO2 | 0.9 | -28.0 | 10.4 | 3.9 | 3.0 | 30.3*
CCOC(=O)CSc1nc2nccnc2c(=O)n1Cc1ccccc1 | -5.3 | -10.1 | -5.3 | 0.7 | 0.3 | -25.5
Cc1ccc2nc(-c3ccccc3)c(CN3CCN(c4cccc(Cl)c4)CC3)n2c1 | 1.7 | 2.4 | 5.8 | 8.1 | 3.8 | 0.2
CC(NC(=O)Cc1cc(-c2ccc(F)cc2)on1)c1ccccc1 (centres undefined) | 20.6 | 30.6* | 1.9 | 7.2 | 1.0 | 13.4
Cc1ccc(NC(=O)Cn2c(=O)n(CCCCC(=O)NCc3ccco3)c(=O)c3ccccc32)cc1C | 0.2 | 4.7 | 19.3 | 1.0 | -1.0 | 12.8
CC(Oc1ccccc1)c1nnc(SCC(=O)c2ccc(F)cc2)n1C (centres undefined) | 0.2 | 0.1 | 1.8 | -23.0 | -2.5 | -2.2
Cc1ccc(C)c(Cn2cnc3c(nnn3-c3cccc(F)c3)c2=O)c1 | -41.4 | / | 15.5 | 24.6 | 3.3 | 53.6*
COC(=O)c1ccccc1NC(=O)CSc1ncnc2c1oc1ccccc12 | 32.7* | 12.7 | -0.3 | 6.7 | 0.7 | 14.4
COc1ccc2[nH]cc(S(=O)(=O)c3ccc(C)c(F)c3)c(=O)c2c1 | 42.6* | 59.1* | 5.9 | 9.8 | 5.1 | 7.6
CCc1c(C)c(C#N)c2nc3ccccc3n2c1N1CCN(C2CCCC2)CC1 | 23.1 | 61.9* | 0.0 | 6.7 | -2.9 | 7.4
CCOc1cc(C2c3c(oc4ccccc4c3=O)C(=O)N2c2nc3ccc(C)cc3s2)ccc1O (centres undefined) | 34.7* | 22.5 | 3.9 | 7.0 | 0.0 | -0.8
Cc1n[nH]c(C)c1S(=O)(=O)N1CCCC(O)(CN2CCC(F)(F)CC2)CC1 (centres undefined) | -11.2 | -2.5 | -0.1 | 2.3 | -2.2 | -1.5
COc1ccc(-c2cc3n(c2)CCc2cc4c(cc2-3)OCCCO4)cc1 | i | -129.9 | -4.4 | -32.9 | -25.6 | -35.4
CC(C)c1nc2sc3c(NCCN4CCOCC4)ncnc3c2c2c1CCC2 | 6.3 | 9.3 | 3.8 | 4.9 | 1.2 | 14.1
SMILES | USP30 block | USP17 block | USP10 inh | USP7 block | UCHL1 inh | USP8 block
Cc1ccc(-c2cc(-c3ccc(F)cc3)[nH]c(=O)c2C#N)cc1 | / | 67.3* | 18.7 | 9.1 | 1.3 | 8.6
CCOC(=O)C1C(=O)NC(c2ccccc2)=NC1c1ccc(C(F)(F)F)cc1 (centres undefined) | 41.0* | 20.9 | 1.4 | 5.9 | 1.9 | 22.7
COc1ccc2[nH]cc(S(=O)(=O)c3ccc(C#N)cc3)c(=O)c2c1 | 18.5 | 31.4* | 3.6 | 3.8 | 2.4 | 2.1
Cc1nc(-c2cccs2)cc(-c2cccc(Cl)c2)c1C#N | 37.1* | 17.9 | 7.1 | 3.2 | 2.3 | 26.9
COc1cccc(S(=O)(=O)N2CCCn3nnc(COCC4CC4)c3C2)c1 | 19.1 | 2.2 | 0.1 | 0.0 | 0.9 | 10.3
CN1CC(NC(=O)/C=C/c2ccc3c(c2)OCO3)CC1=O (centres undefined) | -1.6 | -6.2 | 2.7 | 2.0 | -0.1 | 0.8
O=C(Nc1ccc(Oc2ccccc2)cc1)c1c(F)cccc1Cl | 14.8 | -1.9 | 7.6 | 2.8 | 5.1 | -112.0
Cc1c(-c2noc(-c3ccccn3)n2)nnn1Cc1ccccc1 | 11.8 | 4.2 | 0.6 | -1.5 | 1.2 | -12.2
CCC(C(=O)C(C)C(O)C(C)CCc1ccc(C)c(O)c1C(=O)O)C1OC(CC)(C2CCC(O)(CC)C(C)O2)CC1C (centres undefined) | 55.3* | 62.8* | 61.3* | 27.7 | 4.9 | 20.5
Cc1ccccc1NC(=O)c1cc2c(CO)cnc(C)c2oc1=Nc1cccc(F)c1 | 13.6 | 3.4 | 16.1 | 0.7 | -3.4 | 1.8
CC(NC(=O)C1=CCN(Cc2cccc(F)c2)CC1)c1ccccc1 (centres undefined) | -37.9 | -15.6 | -6.4 | -1.4 | 0.3 | -10.0
Cn1nc(C(=O)Nc2cccc(F)c2)c(=O)c2ccccc21 | 36.7* | 44.6* | 4.8 | -1.7 | -0.1 | 3.4
